Hits are enriched below; roughly 2.4% of the tested compounds scored in any of these assays.
D2 antagonist = antagonists of human D2 dopamine receptor | HEK293 TREx D2 cells, calcium flux, dopamine EC80 | inhibition, % at 10 µM | 340,000 tested, 2% active | P14416; in the data active = inhibition above about 30%; inactive = below that, where a call was filed; note: 0% is about no effect
Target sequence (P14416 whole entry, looked up): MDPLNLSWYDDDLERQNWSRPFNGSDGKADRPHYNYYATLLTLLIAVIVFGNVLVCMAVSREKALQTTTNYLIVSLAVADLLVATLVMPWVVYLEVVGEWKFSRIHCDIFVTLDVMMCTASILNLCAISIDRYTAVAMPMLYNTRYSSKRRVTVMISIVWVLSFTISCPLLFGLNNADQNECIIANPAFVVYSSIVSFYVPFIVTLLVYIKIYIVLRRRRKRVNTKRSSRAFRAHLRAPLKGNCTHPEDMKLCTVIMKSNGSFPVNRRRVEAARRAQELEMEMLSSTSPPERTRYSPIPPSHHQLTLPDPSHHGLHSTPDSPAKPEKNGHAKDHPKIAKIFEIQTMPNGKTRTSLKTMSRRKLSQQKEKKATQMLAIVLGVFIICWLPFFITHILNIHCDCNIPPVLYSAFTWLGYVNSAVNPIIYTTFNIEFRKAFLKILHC
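Cells plated overnight at 30 C with tetracycline; no-wash calcium dye, 30–90 min RT; 10 s baseline; compound pinned; 180 s read; EC80 dopamine added; another 180 s read.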
D2 PAM-1 = human D2 receptor positive allosteric modulation | DiscoveRx D2 beta-arrestin cells, luminescence, 90 min; 100% = 57 uM dopamine signal | potentiation, % (test concentration not listed) | AID 624464 | P14416 | 360,000 tested, 0.23% active; in the data active = potentiation above about 50%; inconclusive = mostly about 30% to 49%
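PathHunter D2 cells, attached overnight at 37 deg C, received compound in DMSO plus dopamine at EC20 (50 nM final) for 90 min at 37 deg C. Beta-arrestin recruitment was read as luminescence after 1 h with detection reagent at ambient temperature.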
D2 ag-1 = human D2 receptor agonism in beta-arrestin assay; P14416; DiscoveRx PathHunter D2 beta-arrestin, luminescence, 90 min; 100% = 57 uM dopamine signal; activation, % (no concentration beside the values); 360,000 tested, 0.084% active; AID 624465; in the data active = activation above about 40%; inconclusive = between about 15% and that limit
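DiscoveRx PathHunter D2 beta-arrestin cells (2,100/well) attached overnight, then compound-stimulated 90 min at 37 C in HBSS/10 mM HEPES/0.1% Tween-20 buffer; beta-galactosidase complementation read by luminescence after 1 h at ambient temperature. Dopamine 57 uM final (EC100) as control.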
D2 PAM-2 = D2 dopamine receptor (human) potentiation; P14416; potentiation, % at 10 µM; HEK293 T-REx D2, calcium flux, EC20 dopamine potentiation; 340,000 tested, 0.34% active; AID 485347;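 active = potentiation over 3 SD above the plate norm, cut at about 30% in these data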; note: 0% is about no effect
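Potentiation of an EC20 dopamine calcium response measured kinetically over 180 s, after a preceding 180 s compound-only read flagging agonists. Cells: inducible Hek293 Trex D2 line, 4000/well, cultured overnight at 30 C before dye loading.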
D2 ag-2 = agonists of human D2 dopamine receptor; P14416; HEK293 T-REx D2 cells, calcium flux agonist mode; activation, % at 2 µM; 340,000 tested, 0.53% active;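 active = activation over 3 SD above normal in the single-dose calcium agonist read, cut at about 30% in these data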; note: 0% is about no effect
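Tetracycline-induced HEK293 Trex cells with D2 receptor force-coupled to calcium signaling, plated overnight at 30 C and loaded with no-wash calcium dye. Calcium flux read kinetically for 180 s after compound addition; responses flag agonists.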
D3 arrestin ag = activates human D3 dopamine receptor beta-arrestin recruitment | shares compounds with D2 ag-2 | DiscoveRx D3 beta-arrestin cells, luminescence, 90 min | Potency, µM (series often up to 76.9 µM), without a hit: top-dose activation, actives largely listed as activators | 2,300 tested, 4% active | AID 720506;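 note: potency is the fitted concentration of half-maximal effect; 100% = dopamine control response; nearly all actives have a fitted effect of over 70% in size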
D2 ag-3 = D2 receptor agonism, beta-arrestin counterscreen. shares compounds with D2 ag-2. DiscoveRx PathHunter D2 beta-arrestin, luminescence, 90 min; response scale: percent relative to full dopamine signal. Potency, µM (highest dose often 76.9 µM), for inactives: top-dose activation, actives largely listed as activators. 2,300 tested, 5.9% active; note: potency is the fitted concentration of half-maximal effect; % of control where 0% means no effect; nearly all actives have a fitted effect of over 70% in size
The depositor's hits bear a star. Unless noted, calls come from the whole dose curve; as a rule, active = well fitted activation curve with a large enough effect; inconclusive = small, poorly fitted or top-dose-only effect; inactive = flat fitted curve, though single readings scatter.

How did CCn1c2ccccc2c2cc(/C=N/NC(=O)c3cccc(C)c3)ccc21 do in these assays?
D2 antagonist: -12; D2 PAM-1: 8; D2 ag-1: 1; D2 PAM-2: 8; D2 ag-2: 1

What do the screens show for `O=C(NCCc1ccccc1)C1CCN(S(=O)(=O)c2cccs2)CC1`?
D2 antagonist: -5; D2 PAM-1: -3; D2 ag-1: -2; D2 PAM-2: -14; D2 ag-2: 0

What do the screens show for `Cc1sc2ncnc(N3CCCCC3)c2c1C`?
D2 antagonist: 18; D2 PAM-1: -1; D2 ag-1: -2; D2 PAM-2: 16; D2 ag-2: 0

Results for CCN(CC)C(=O)C1=C(C)N(Cc2ccc(F)cc2)C(=O)C(CC(=O)NCCN2CCOCC2)C1 (stereo unspecified) ?
D2 ag-1: 0

Results for COc1ccc(C(=O)/C=C/c2cc(OC)c(O)c(OC)c2)c(F)c1 ?
D2 antagonist: 33*; D2 PAM-1: -27; D2 ag-1: -4; D2 PAM-2: 0; D2 ag-2: 26; D3 arrestin ag: 3%; D2 ag-3: -6%

How did CCOC(=O)c1cccc(Nc2cc(C)nc(C)n2)c1 do in these assays?
D2 PAM-2: -5; D2 ag-2: 0

How did Cc1ccccc1OCC(=O)NCC(c1ccc(Cl)cc1)N1CCCCC1 (stereo unspecified) do in these assays?
D2 PAM-2: -24; D2 ag-2: -1

Results for COc1ccccc1N(CC(=O)NCCSCc1ccc(C)cc1)S(=O)(=O)c1ccccc1 ?
D2 antagonist: 25; D2 PAM-1: 1; D2 ag-1: 4; D2 PAM-2: 14; D2 ag-2: 2; D3 arrestin ag: -3%; D2 ag-3: 6%

How did COc1ccc(C)cc1NC(=O)CN1CCN(c2ccccn2)CC1 do in these assays?
D2 antagonist: -3; D2 PAM-1: 0; D2 ag-1: 11; D2 PAM-2: -18; D2 ag-2: 53*; D3 arrestin ag: 13%; D2 ag-3: 21%

What do the screens show for `CCc1ccc(C(=O)c2cn(CC(=O)NCCc3ccc(OC)c(OC)c3)c3nc(C)ccc3c2=O)cc1`?
D2 PAM-2: -2; D2 ag-2: -1

Results for CC(C)Cc1ccc(C(C)C(=O)Nc2cccnc2)cc1 (stereo unspecified) ?
D2 antagonist: 22; D2 PAM-1: -6; D2 ag-1: -7; D2 PAM-2: -16; D2 ag-2: 12

What do the screens show for `CCOC(=O)c1nncc(-c2ccccc2)n1`?
D2 antagonist: 2; D2 PAM-1: -5; D2 ag-1: -2; D2 PAM-2: 16; D2 ag-2: 0; D3 arrestin ag: -3%; D2 ag-3: -3%

What do the screens show for `CCN1C=CC2=C(C#N)C(N)C(C#N)(C#N)C(c3ccccc3C(F)(F)F)C2C1` (stereo unspecified)?
D2 antagonist: 14; D2 PAM-1: -13; D2 ag-1: -8; D2 PAM-2: 14; D2 ag-2: 3; D3 arrestin ag: -1%; D2 ag-3: -3%

What do the screens show for `Nc1ccn(CC(=O)NCc2ccc3[nH]ccc3c2)c(=O)n1`?
D2 antagonist: 7; D2 PAM-1: -5; D2 ag-1: -4; D2 PAM-2: -2; D2 ag-2: 0; D3 arrestin ag: 12%; D2 ag-3: inconclusive

Results for CCN1C(=O)[C@H]2[C@@H](c3ccc(C)cc3)N3C(=O)N(c4ccc(C)cc4)C(=O)[C@@]3(Cc3ccc(Cl)cc3)[C@H]2C1=O ?
D2 antagonist: -18; D2 PAM-1: 2; D2 ag-1: -3; D2 PAM-2: -11; D2 ag-2: 45*; D3 arrestin ag: -10%; D2 ag-3: -4%

What do the screens show for `Clc1ccccc1CN1CCc2nc(N3CCN(c4ncccn4)CC3)ncc2C1`?
D2 PAM-2: -7; D2 ag-2: 22

How did O=C(O)CNC(=O)c1ccc(NC(=O)/C(=C/c2ccccc2)NC(=O)c2ccco2)cc1 do in these assays?
D2 antagonist: 3; D2 PAM-1: -11; D2 ag-1: -6; D2 PAM-2: 3; D2 ag-2: 1

What do the screens show for `CC(=O)c1cc2c(O)c(O)ccc2o1`?
D2 antagonist: 2; D2 PAM-1: 13; D2 ag-1: 7; D2 PAM-2: -7; D2 ag-2: 1; D3 arrestin ag: inconclusive; D2 ag-3: 8%

What do the screens show for `Cc1ccc(C(=O)COC(=O)CCS(=O)(=O)c2ccccc2)cc1[N+](=O)[O-]`?
D2 PAM-1: -32; D2 ag-1: -11; D3 arrestin ag: -22%; D2 ag-3: -16%

Results for Cc1cc(=O)n2nc(N3CCC(C(=O)NCCc4ccc(Cl)cc4)CC3)sc2n1 ?
D2 antagonist: -20; D2 PAM-1: -3; D2 ag-1: 0; D2 PAM-2: -12; D2 ag-2: 43*; D3 arrestin ag: 10%; D2 ag-3: 6%

How did COC(=O)[C@@H](NC(=O)Nc1ccc(S(N)(=O)=O)cc1)C(C)C do in these assays?
D2 antagonist: 3; D2 PAM-1: -9; D2 ag-1: -4; D2 PAM-2: -22; D2 ag-2: 69*; D3 arrestin ag: -2%; D2 ag-3: 0%

What do the screens show for `Cc1cc(Nc2ccccc2C)n2nc(Cc3ccc(Cl)cc3)nc2n1`?
D2 PAM-2: 10; D2 ag-2: -1

Results for Cc1ccc(CN2CCN(c3ncccn3)CC2)o1 ?
D2 antagonist: 86*; D2 PAM-1: inconclusive; D2 ag-1: inconclusive; D2 PAM-2: -26; D2 ag-2: 85*; D3 arrestin ag: -6%; D2 ag-3: inconclusive

What do the screens show for `O=C(Nc1ccc(Cl)cc1)c1nc[nH]c1C(=O)N1CCc2ccccc2C1`?
D2 antagonist: 51*; D2 PAM-1: -14; D2 ag-1: 0; D2 PAM-2: -21; D2 ag-2: 2; D3 arrestin ag: -3%; D2 ag-3: -4%

Results for COc1cc(-c2nnc(NC(=O)CCS(=O)(=O)c3ccccc3)o2)cc(OC)c1OC ?
D2 antagonist: 41*; D2 PAM-1: -4; D2 ag-1: -3; D2 PAM-2: -2; D2 ag-2: 4; D3 arrestin ag: -10%; D2 ag-3: -6%

What do the screens show for `O=C(Cc1ccccc1)NNC(=S)Nc1ccc(Cl)cc1`?
D2 antagonist: 5; D2 PAM-1: -19; D2 ag-1: -7; D2 PAM-2: -20; D2 ag-2: 44*; D3 arrestin ag: 1%; D2 ag-3: -4%

How did O=S(=O)(c1ccc(Cl)cc1)N1CCc2ccccc21 do in these assays?
D2 antagonist: 1; D2 PAM-1: -1; D2 ag-1: -6; D2 PAM-2: 11; D2 ag-2: 1

Source: PubChem (National Center for Advancing Translational Sciences (NCATS))
